Read-outs that look alike come from different tables or passages of the source. Hit rate of the full screen: of about 13,000 compounds, about 3,200 (25%) showed an effect of 50% or more. Some of the results follow.
System: P. falciparum stage V gametocytes
Parameters: BacTiter-Glo ATP luminescence viability of purified stage V gametocytes in 384-well plates, per cent inhibition versus DMSO
Settings: 48 h, 5 µM, inhibitor

With `Cc1nc(-c2cccc(C(=O)NC3CCC(CCN4CCc5ccc(-c6cccnc6)cc5CC4)CC3)c2)no1` (stereo not shown) [TCMDC-140228] the “% Inhibition” value was -46.69%.

With `O=C(Nc1ccc(Oc2ccccc2)cc1)N1CCC(CN2CCC(c3c[nH]c4ccccc34)CC2)CC1` [TCMDC-140194] the “% Inhibition” value was 35.38%.

In the case of `CC1(C)N=C(N)N=C(N)N1OCCOc1ccc2ccccc2c1` [TCMDC-131609], the “% Inhibition” value is reported as -8.756%.

With `N#CN1CC[C@@H](NS(=O)(=O)Cc2ccc(Cl)c(Cl)c2)C1` [TCMDC-133787] the “% Inhibition” value was 27.55%.

`Cc1ccccc1OCCCN1CCN(CC(c2ccc(F)cc2)N2CCN(C(C)C)CC2)CC1` (stereo not drawn) [TCMDC-135492] was tested, and the “% Inhibition” value was -21.14%.

`Cc1[nH]c(C)c(-c2csc3ccccc23)c(=O)c1Cl` [TCMDC-136017] was tested, and the “% Inhibition” value was 42.39%.

With `COc1cccc(Nc2nccc(NCC(O)c3cccc(C(F)(F)F)c3)n2)c1` (stereo not shown) [TCMDC-136584] the “% Inhibition” value was 27.05%.

In the case of `COc1ccccc1CCNc1nc(C)cc(N[C@@H](CC(C)C)C(=O)Nc2ccccc2)n1` [TCMDC-134808], the “% Inhibition” value is reported as 19.68%.

With `COc1ccc(-c2cc(C(=O)N[C@@H](CC3CCCCC3)C(=O)NC3CCCc4ccccc43)ccc2O)cc1` (stereo partly shown) [TCMDC-140806] the “% Inhibition” value was 24.41%.

With `CN(/N=C/C=C/c1ccc(Cl)cc1)c1nc(NCCc2ccc(O)cc2)nc(N2CCNCC2)n1` [TCMDC-138546] the “% Inhibition” value was 80.85%.

`COc1ccc(CON2C(N)=NC(N)=NC2(C)C)cc1OC` [TCMDC-131587] was tested, and the “% Inhibition” value was 8.467%.

In the case of `CCn1c(-c2cc(C)on2)nc2cnc(Oc3ccc(C(=O)N4CC(=O)N(C)C4C(C)(C)C)cc3)cc21` (stereo not shown) [TCMDC-134940], the “% Inhibition” value is reported as 2.551%.

In the case of `CCC(C)(C)C1CCc2nc(N)nc(N)c2C1` (stereo not shown) [TCMDC-137870], the “% Inhibition” value is reported as -20.62%.

`Cc1cc(NCCC(=O)NCCOc2ccccc2)nc(NCCc2ccccc2)n1` [TCMDC-134771] was tested, and the “% Inhibition” value was 71.03%.

`CC(=O)Nc1ccc(OCCCCCOc2ccc(NC(C)=O)cc2Cl)c(Cl)c1` [TCMDC-137222] was tested, and the “% Inhibition” value was -37.52%.

In the case of `C=CCOC(=O)N1CCC(CNCc2ccc(-c3cccc(-c4nc5ccccc5[nH]4)c3)cc2)C1.O=C(O)C(F)(F)F` (stereo not shown) [TCMDC-132566], the “% Inhibition” value is reported as 89.86%.

`COC(=O)c1cccc(NC(=O)NC2CCN(c3ccnc(NCc4ccc(F)cc4)n3)CC2)c1` [TCMDC-133636] was tested, and the “% Inhibition” value was 29.63%.

`CC[C@H](N=C(Nc1ccc(-c2ccccc2)cc1)Nc1ccc(C#N)cc1O)c1ccccc1` [TCMDC-140209] was tested, and the “% Inhibition” value was -62.75%.

With `O=C(/C=C/c1ccc(C(F)(F)F)cc1)NC1CCC(CN2CCC(c3c[nH]c4ccccc34)CC2)CC1` (stereo not shown) [TCMDC-139768] the “% Inhibition” value (% Inhibition) was 87.3%.

For `COc1ccc(NC(=O)[C@H](CC(C)C)Nc2cc(C)nc(NCCc3ccccc3)n2)cc1` [TCMDC-134778], the “% Inhibition” value was 31.74%.

With `COc1ccc(C(=O)N2CCC3(CC2)C(=O)N(CC(=O)NCC2CCCCC2)CN3c2ccccc2)cc1` [TCMDC-125171] the “% Inhibition” value was 3.565%.

With `CS(=O)(=O)NCCCNCc1ccc(-c2ccc(-c3nc4cc(C(F)(F)F)ccc4[nH]3)cc2)cc1.O=C(O)C(F)(F)F` [TCMDC-133080] the “% Inhibition” value was -31.8%.

`O=C(C1CCCCC1)N1CCOC(CCN2CCC(c3ccccc3)CC2)(c2ccc(Cl)c(Cl)c2)C1` (stereo not shown) [TCMDC-135329] was tested, and the “% Inhibition” value was -33.1%.

With `CCN(CCCN1CCCCC1)c1cc(C)nc(Nc2ccc(C)c(F)c2)n1` [TCMDC-132437] the “% Inhibition” value was 25.13%.

With `Cc1noc(C)c1-c1ccc(C(=C2CCCCCCC2)c2ccc(O)cc2)cc1` [TCMDC-135872] the “% Inhibition” value was -5.918%.

In the case of `Fc1ccc2nc(-c3cccc(-c4ccc(CN5CCN(c6cnccn6)CC5)cc4)c3)[nH]c2c1` [TCMDC-132679], the “% Inhibition” value is reported as 21.91%.

For `O=C(NCCNc1nc(NCCNC(=O)Nc2ccccc2)c2ccc(=O)n(-c3c(F)cccc3F)c2n1)Nc1ccccc1` [TCMDC-136645], the “% Inhibition” value was 74.46%.

For `Nc1nccc2ccc(-c3cccc4ncccc34)cc12` [TCMDC-133424], the “% Inhibition” value was 95.32%.

In the case of `COc1ccc(NC(=O)CCNc2cc(C)nc(NCCc3ccc(F)cc3)n2)cc1` [TCMDC-134864], the “% Inhibition” value is reported as 55.47%.

For `COc1ccc(Cl)cc1N1CCN(CCCNC(=O)c2ccc(-c3nc4cc(Cl)c(C)cc4[nH]3)s2)CC1` [TCMDC-140032], the “% Inhibition” value was 3.429%.

`COc1cccc(NC(=O)Nc2ccc(Nc3nc(C)cc(N4CCCC4)n3)cc2)c1` [TCMDC-124957] was tested, and the “% Inhibition” value was -12.57%.

With `CCN(CCCN1CCCCC1)c1cc(C)nc(Nc2ccc(C)cc2C)n1` [TCMDC-132445] the “% Inhibition” value was 14.07%.

In the case of `O=C(/C=C/c1ccc(Cl)c(Cl)c1)NC1CCC(CN2CCC(c3c[nH]c4ccncc34)CC2)CC1` (stereo not shown) [TCMDC-140109], the “% Inhibition” value is reported as 103.5%.

With `CC(C)CCN1CCCN(Cc2ccc(C(=O)Nc3ccc(F)c(F)c3)cc2)CC1` [TCMDC-136391] the “% Inhibition” value was 89.43%.

`CC(C)n1c(CC2CCN(CC3CCN(C(=O)/C=C/c4ccc(Cl)c(Cl)c4)CC3)CC2)nc2ccccc21` [TCMDC-140372] was tested, and the “% Inhibition” value was 82.38%.

For `CN(Cc1ccccc1)C1CCN(c2cc(NC(=O)c3cccc(F)c3)ccn2)CC1` [TCMDC-135000], the “% Inhibition” value was -5.844%.

In the case of `CCN(CCNC(=O)Nc1cc(C(F)(F)F)cc(C(F)(F)F)c1)c1cccc(C)c1` [TCMDC-140386], the “% Inhibition” value is reported as -30.95%.

In the case of `Cc1nc(C)c(CC(=O)Nc2cccc(-c3cccc(-c4nc5c(C)cccc5[nH]4)c3)c2)s1` [TCMDC-136997], the “% Inhibition” value is reported as 6.613%.

In the case of `CN1CCc2ccc(NC(=O)Nc3ccc(Cl)c(Cl)c3)cc2C1` [TCMDC-133728], the “% Inhibition” value is reported as 0.1652%.

`Cc1cc(C)n2nc(C(=O)Nc3cc(C(F)(F)F)ccc3N3CCOCC3)nc2n1` [TCMDC-123614] was tested, and the “% Inhibition” value was 4.468%.

With `c1ccc(C(c2ccccc2)N2CCC(NCc3ccc(OCCCN4CCCCC4)cc3)CC2)cc1` [TCMDC-141783] the “% Inhibition” value was 82.14%.

With `O=C(/C=C/c1ccc(C(F)(F)F)cc1)NC1CCC(CN2CCC(c3c[nH]c4ccccc34)CC2)CC1` (stereo not shown) [TCMDC-139758] the “% Inhibition” value (% Inhibition) was 96.79%.

In the case of `CC(=O)NC(c1cccs1)c1cc(Cl)c2cccnc2c1O` (stereo not shown) [TCMDC-125548], the “% Inhibition” value is reported as 90.83%.

In the case of `COc1ccc(-c2cccc(NC(=O)c3cccc(Cl)c3)c2)cc1CNC(C)C` [TCMDC-133340], the “% Inhibition” value is reported as -37.98%.

With `Nc1ccc(-c2cc(Cl)cc(Cl)c2)cc1-c1cc2ccccc2[nH]1` [TCMDC-139051] the “% Inhibition” value was -15.54%.

`O=C1c2ccc([N+](=O)[O-])cc2C(=O)N1c1ccc2[nH]ncc2c1` [TCMDC-131599] was tested, and the “% Inhibition” value was -5.185%.

Reference: article PMC4552634, “A New Set of Chemical Starting Points with Plasmodium falciparum Transmission-Blocking Potential for Antimalarial Drug Discovery” (PLoS ONE, 2015)
